This note sets out measurements from PubChem BioAssay (NCATS).

“And” between values parts separate entries of the source, which are not always exact repeats. Equal values may be shown once. Inconclusive results are not listed. The source made the active and inactive calls. Unless noted, calls follow the shape of the dose curve; as a rule, active = well fitted curve in the direction sought with a large enough effect; inconclusive = small, poorly fitted or top-dose-only effect, or another doubt; inactive = no such curve, though single readings can be large; an effect the other way counts as inactive or inconclusive.

Test [1] has as its target Alpha-galactosidase A (Homo sapiens) (UniProt P06280). The test can be described thus: Counterscreen for Glucocerebrosidase Inhibitors: qHTS Assay for Human alpha-Galactosidase at pH 4.5 (AID 992). Also: 0% is about no effect. In outline:
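Fluorogenic 1536-well qHTS at pH 4.5 (citrate, Tween-20): 2 nM enzyme, 80 uM 4-MU-alpha-galactoside, 20 min room temperature, NaOH/glycine stop. Titration 0.7 nM to 77 uM, data normalized to no-enzyme and full-activity controls, Hill-fitted AC50.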

In test [2] the target is alpha-glucosidase (Oryza sativa, rice) (UniProt Q653V4). Nature of the test: Counterscreen for Glucocerebrosidase Inhibitors: qHTS Assay for Rice alpha-Glucosidase at pH 5.0 (AID 997).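 Also: 0% = full activity with enzyme and -100% = basal without enzyme.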 In outline:
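Endpoint fluorogenic assay at pH 5.0: compounds (0.7 nM to 77 uM) titrated against 4 nM rice enzyme and 400 uM 4-MU-alpha-glucoside for 20 min at room temperature; NaOH/glycine stop, read ex 365/em 440 nm, Hill-fitted AC50.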
For orientation: Counterscreens check selectivity or assay interference.

Test [3] in a line: Validation of Assay for Modulators of Lamin A Splicing (AID 1459; active = well fitted curve in the direction sought with a large enough effect in the signal ratio; the % refers to the signal ratio;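 also: cells exposed to compound for two days before reading; 0% is about no effect; ratio rise marks activators and ratio drop marks inhibitors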). In outline:
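Readout: ratio of GFP (500-530 nm) to RFP (575-640 nm) total object intensity by 488 nm laser-scanning cytometry after 48 hrs. Cells were HeLa S3 clones carrying lamin A-EGFP minigene plus DsRed2 viability reporter; vehicle 0.5% DMSO final.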

Test [4] in a line: qHTS Assay for Lipid Storage Modulators (AID 1519; calls by dose curve; as to activity change, negative = inhibition: % is scaled to controls: 0 for no effect and ±100 for the full control effect). The note with it: Drosophila S3 cells, BODIPY lipid droplet/cell ratio, laser cytometry, cells loaded with oleic acid. In outline: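 Cells seeded at 5,000 per well were treated with compounds over a concentration series and loaded with oleic acid (400 uM, as added). Lipid droplet fluorescence (488 nm excitation, 500-530 nm channel) was read by laser-scanning cytometry and normalized to 20 uM Triacsin C.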
On the technique in general: qHTS replaces the single test concentration by a dilution series.

Test [5] has as its target DNA repair nuclease/redox regulator APEX1 (Homo sapiens) (UniProt P27695). The test can be described thus: qHTS Validation Assay for Inhibitors of the Human Apurinic/apyrimidinic Endonuclease 1 (APE1) (AID 1705;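 also: TAMRA fluorescence gain over two minutes as APE1 cuts a quenched THF abasic duplex; % is scaled to controls: 0 for no effect and ±100 for the full control effect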). In outline: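 Read-out: TAMRA fluorescence (525 nm ex, 598 nm em) from cleavage of a quenched THF abasic-site duplex, 50 nM final; activity taken as intensity change between third and first of three reads 60 s apart.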

Test [6] is described as follows: Counterscreen for APE1 Inhibitors: Fluorescent Dye Displacement Validation Assay (AID 1707).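 Also: plate controls were ThO with dsDNA and no compound for no effect and ThO without dsDNA for full effect.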 In outline:
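Counterscreen flags promiscuous DNA binders: compounds displacing ThO from duplex DNA (abasic THF site, 50 nM) reduce 540 nm emission (480 nm excitation). ThO 250 nM final; Tris-HCl pH 7.5 with NaCl, MgCl2 and Tween-20.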

Test [7] addresses Endonuclease 4 (Escherichia coli (strain K12)) (UniProt P0A6C1). Nature of the test: Counterscreen for APE1 Inhibitors: qHTS Validation Assay for Inhibitors of Endonuclease IV (AID 1708). Also: % is scaled to controls: 0 for no effect and ±100 for the full control effect. In outline: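 Incision of a double-stranded 50 nM TAMRA/BHQ-2 abasic substrate was followed kinetically (525/598 nm, reads every 60 s) after 15 min enzyme–compound preincubation with 2 nM EndoIV in pH 7.5 Tris buffer with MgCl2, DTT and Tween-20; concentration-response format.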

The nature of test [8]: qHTS for differential inhibitors of proliferation of Plasmodium falciparum line GB4 (AID 1816).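 Also: parasite growth measured after 72 h incubation.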 Also: potency is read from the fitted curve at half-maximal effect.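 As to activity change, negative = inhibition: 0% = vehicle DMSO and -100% = reference inhibitor.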 The note with it: Potency: Plasmodium falciparum GB4 proliferation inhibition.
A short description of test [9]: qHTS for differential inhibitors of proliferation of Plasmodium falciparum line 3D7 (AID 1876). Also: potency is read from the fitted curve at half-maximal effect.
Test [10] can be described thus: qHTS for differential inhibitors of proliferation of Plasmodium falciparum line 7G8 (AID 1815).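 Also: parasite growth measured after three days of incubation.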 Also: potency is read from the fitted curve at half-maximal effect.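 As to activity change, negative = inhibition: plate controls were vehicle wells for no effect and reference inhibitor wells for full effect.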
[11] abbreviates: measured here: cell count channel max response.
[12] abbreviates: measured here: lipid channel max response.

Sequence of DNA repair nuclease/redox regulator APEX1 (Homo sapiens) (P27695 whole entry, looked up): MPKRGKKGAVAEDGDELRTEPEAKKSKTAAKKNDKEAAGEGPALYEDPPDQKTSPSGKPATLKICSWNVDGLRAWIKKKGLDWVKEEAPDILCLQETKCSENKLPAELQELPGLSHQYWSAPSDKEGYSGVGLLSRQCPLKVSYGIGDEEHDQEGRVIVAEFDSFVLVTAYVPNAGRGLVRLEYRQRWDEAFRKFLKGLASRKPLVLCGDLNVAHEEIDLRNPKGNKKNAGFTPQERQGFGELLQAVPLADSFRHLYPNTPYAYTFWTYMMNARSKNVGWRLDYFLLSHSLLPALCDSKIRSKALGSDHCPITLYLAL
Sequence of Alpha-galactosidase A (Homo sapiens) (P06280 whole entry, looked up): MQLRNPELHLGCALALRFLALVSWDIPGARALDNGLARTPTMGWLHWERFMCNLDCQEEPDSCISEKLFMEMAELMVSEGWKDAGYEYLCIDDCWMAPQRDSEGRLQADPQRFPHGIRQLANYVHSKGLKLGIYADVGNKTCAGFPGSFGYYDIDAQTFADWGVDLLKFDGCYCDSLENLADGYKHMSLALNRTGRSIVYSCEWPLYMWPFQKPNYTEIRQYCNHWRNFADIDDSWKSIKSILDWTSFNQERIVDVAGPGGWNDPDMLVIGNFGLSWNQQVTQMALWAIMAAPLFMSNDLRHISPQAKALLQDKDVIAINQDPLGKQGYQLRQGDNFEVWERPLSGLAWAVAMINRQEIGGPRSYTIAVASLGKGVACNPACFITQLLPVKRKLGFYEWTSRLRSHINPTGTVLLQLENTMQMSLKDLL

`COc1ccc(C(=O)NCc2cccnc2)cc1C(=O)NCc1cccnc1`: the outcome in [1], in test [2] and in test [3] was inactive. Further, the activity change, negative = inhibition in test [4] (at 25.7 µM (top of the series)) is 1.2% (inactive); in test [4] (at 57.5 µM (top of the series)) it was 1.17% (inactive). Besides, the max response in test [4] (setting [11]) is -2.62% and -3.84%; in [4] (setting [12]) it was -2.28% and -1.65%. Also, the Potency entry in test [5], in test [6], in [7], in test [8] and in test [9] was “inactive” in each case.

On to `O=C(O)c1ccccc1Nc1ccccc1`, for which the result in test [1], in test [2] and in test [3] was inactive. In addition, the activity change, negative = inhibition in [4] (at 57.5 µM (top of the series)) was 7.05% (inactive) and 0.0171% (inactive). Further, the max response is 2.57% and -16.2% in test [4] (setting [11]); 11.5% and -17.1% in test [4] (setting [12]). The Potency entry in [5], in test [6], in [7], in test [10], in test [8] and in [9] was “inactive” each time.

With `NCCS(=O)O`, the compound was called inactive in [1], in [2] and in [3]. The activity change, negative = inhibition in test [4] (at 57.5 µM (top of the series)) is -6.29% (inactive) and 1.76% (inactive). The max response is -10.2% and 4.71% in [4] (setting [11]); -16.1% and 6.07% in test [4] (setting [12]). The Potency entry in test [5], in [6], in test [7], in [10], in [8] and in test [9] was “inactive” throughout.

`COc1cc(C(O)CO)ccc1O` (stereo unspecified): the outcome in test [3] was inactive. In addition, in test [4] (at 57.5 µM (top of the series)), the activity change, negative = inhibition is -0.467% (inactive). In addition, the max response in test [4] (setting [11]) was -50.8%; in test [4] (setting [12]), -49.3%. The Potency result in test [5], in [6], in [7], in test [10], in [8] and in test [9] was “inactive” each time.

Consider `NC1CONC1=O` (stereo unspecified), for which the compound was classed as inactive in [3]. Besides, the activity change, negative = inhibition in test [4] (at 57.5 µM (top of the series)) is 9.95% (inactive) and 0.344% (inactive). The max response was 9.83% and -1.76% in [4] (setting [11]); 24% and -1.09% in test [4] (setting [12]). For the same compound, the Potency result in test [5], in [6], in test [7], in [10], in test [8] and in [9] was “inactive” in each case.

Turning to `Cc1ccc([N+](=O)[O-])cc1S(=O)(=O)N(C)C`, the outcome in test [1], in test [2] and in test [3] was inactive. The activity change, negative = inhibition in test [4] (at 57.5 µM (top of the series)) was -0.817% (inactive) and -0.0593% (inactive). The max response was 1.19% and 66.8% in test [4] (setting [11]); 0.358% and 67% in [4] (setting [12]). Further, the Potency result in [5], in [6], in test [7], in test [10], in test [8] and in [9] was “inactive” each time.

In the case of `CN1CCCC1CCOC(C)(c1ccccc1)c1ccc(Cl)cc1` (stereo unspecified), the result in test [3] was inactive. For the same compound, in test [4] (at 57.5 µM (top of the series)), the activity change, negative = inhibition was 0.234% (inactive). Moreover, the max response is -30.3% in test [4] (setting [11]) and -27.1% in test [4] (setting [12]). Also, the Potency entry in test [5], in [6] and in test [7] was “inactive” in each case. Besides, the Potency in [10] is 5.01 µM (active); in [8] it was 5.62 µM (active); in [9] it was 3.98 µM (active).

Regarding `NCCCCN=C(N)N`, the outcome in [1], in test [2] and in [3] was inactive. In addition, in [4] (at 57.5 µM (top of the series)), the activity change, negative = inhibition was 6.41% (inactive). Besides, the max response in test [4] (setting [11]) was 4.55%; in test [4] (setting [12]) it was 23.5%. Also, the Potency entry in [5], in [6], in [7], in test [10], in [8] and in test [9] was “inactive” each time.

For the compound `NC(N)=[N+]1CCc2ccccc2C1`, the outcome in test [1], in test [2] and in test [3] was inactive. Further, the activity change, negative = inhibition in [4] (at 57.5 µM (top of the series)) is 1.3% (inactive). Further, the max response in test [4] (setting [11]) is 6.74%; in test [4] (setting [12]) it was -12.8%. Moreover, the Potency result in test [5], in test [6], in test [7], in test [10], in test [8] and in test [9] was “inactive” throughout.

In the case of `CC(N)=NCCCC[C@@H](N)C(=O)O`, in test [3], the compound was classed as inactive. Also, in test [4] (at 57.5 µM (top of the series)), the activity change, negative = inhibition is -0.966% (inactive). The figures for the max response in test [4] (setting [11]) and in test [4] (setting [12]) were 1.29% and 2.75%, respectively. The Potency entry in test [5], in [6], in [7], in test [10], in test [8] and in test [9] was “inactive” throughout.

With `O=C(O)c1cccnc1C(=O)O`, the compound was called inactive in [1], in [2] and in test [3]. Also, the activity change, negative = inhibition in test [4] (at 57.5 µM (top of the series)) was 1.68% (inactive). For the same compound, the values for the max response in [4] (setting [11]) and in [4] (setting [12]) were 9.96% and 12.5%, respectively. The Potency entry in test [5], in test [6], in [7], in test [10], in test [8] and in [9] was “inactive” throughout.

As for `COc1cc(CC(=O)O)ccc1O`, the call in [1], in test [2] and in test [3] was inactive. In test [4] (at 57.5 µM (top of the series)), the activity change, negative = inhibition is -0.731% (inactive). For the same compound, the max response came to 56.6% in [4] (setting [11]) and 57.3% in test [4] (setting [12]). Also, the Potency entry in test [5], in [6], in [7], in test [10], in [8] and in test [9] was “inactive” each time.

Regarding `Oc1cc2c(cc1O)C(c1ccccc1)CNCC2` (stereo unspecified), the compound was called inactive in test [3]. Further, in [4] (at 57.5 µM (top of the series)), the activity change, negative = inhibition is 4.39% (inactive) and 0.147% (inactive). Also, the max response is 1.14% and -18.7% in [4] (setting [11]); 16.2% and -20.2% in test [4] (setting [12]). For the same compound, the Potency entry in test [5], in [6] and in test [7] was “inactive” in each case.

Take `N[C@@H](CS(=O)O)C(=O)O`: the result in test [1], in test [2] and in test [3] was inactive. The activity change, negative = inhibition in [4] (at 57.5 µM (top of the series)) was 4.63% (inactive) and 1.31% (inactive). Besides, the max response in test [4] (setting [11]) is 10.5% and -12.6%; in test [4] (setting [12]), 17.1% and -9.76%. Also, the Potency entry in test [5], in test [6], in test [7], in test [10], in [8] and in test [9] was “inactive” throughout.

On to `Cc1nc(N=Nc2ccc(S(=O)(=O)O)cc2S(=O)(=O)O)c(COP(=O)(O)O)c(C=O)c1O`, for which the call in [1], in [2] and in [3] was inactive. Also, the activity change, negative = inhibition in [4] (at 57.5 µM (top of the series)) was 0.0773% (inactive) and 2.25% (inactive). The max response is -1.61% and 6.03% in [4] (setting [11]); -3.14% and 17.5% in test [4] (setting [12]). Further, the Potency result in test [5], in test [6], in test [7], in test [10], in test [8] and in test [9] was “inactive” in each case.

In the case of `C[C@@H](NCCc1ccc(O)cc1)[C@@H](O)c1ccc(O)cc1`, the result in [3] was inactive. Further, the activity change, negative = inhibition in test [4] (at 57.5 µM (top of the series)) was 1.71% (inactive). In addition, the max response in [4] (setting [11]) was -16.7%; in test [4] (setting [12]) it was -23.8%. For the same compound, the Potency result in [5], in test [6], in test [7], in test [10], in test [8] and in test [9] was “inactive” in each case.

Take `O=C(O)C1=CCCNC1`: the compound was called inactive in test [1], in test [2] and in [3]. In addition, the activity change, negative = inhibition in [4] (at 57.5 µM (top of the series)) is 5.3% (inactive) and 2.39% (inactive) and 0.0791% (inactive). For the same compound, the max response in test [4] (setting [11]) is 11.8% and 11.1% and -5.85%; in test [4] (setting [12]), 19.5% and 15.3% and -4.32%. The Potency result in test [5], in [6], in test [7], in [10], in test [8] and in test [9] was “inactive” throughout.

`O=c1[nH]ccc2c(O)cccc12`: the result in [1], in [2] and in test [3] was inactive. Moreover, in [4] (at 57.5 µM (top of the series)), the activity change, negative = inhibition is 1.52% (inactive). Also, the values for the max response in [4] (setting [11]) and in test [4] (setting [12]) were -28% and -29.5%, respectively. Also, the Potency entry in test [5], in [6], in test [7], in [10], in test [8] and in test [9] was “inactive” in each case.
